Bioassay records deposited in PubChem BioAssay by National Center for Advancing Translational Sciences (NCATS).
IL-1B inflam inh: inflammasome signaling inhibition, IL-1 beta readout | THP-1 LPS/ATP IL-1B secretion, AlphaLISA, 16 h; hits give low values | AID 743279 | activity change, % at 57.5 µM | 4.7% of 360,000 active; in the data active = activity change below about -50%; inconclusive = mostly about -30% to -49%
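THP-1 cells pretreated 1 hr with compounds (up to 57.5 uM final), then stimulated with LPS (250 ng/mL final) plus ATP (1.25 mM final); secreted IL-1B measured by AlphaLISA after 16 hr, decreased signal indicating inhibition.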
TDP1 cell CPT: growth inhibition of DT40 Tdp1-/-;hTDP1 cells with camptothecin (screen for TDP1 inhibitors). chicken DT40 Tdp1-/-;hTDP1 cells + 20 nM CPT, ATP luminescence, 48 h. Potency, µM (highest dose often 46.2 µM), without a hit: top-dose activity change, negative = growth inhibition, usual class: inhibitors. 12% of 420,000 active; note: potency is the fitted concentration of half-maximal effect; nearly all actives have a fitted effect of over 55% in size
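Cell growth measured by CellTiter-Glo luminescence after a minimum 48 h, 37 C compound exposure with 20 nM CPT in Tdp1-knockout DT40 cells stably expressing hTDP1, seeded 400/well; qHTS titration format.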
ELG1 DNA repair: blocks ELG1-dependent DNA repair in HEK293T cells; HEK293T ELG1-luciferase reporter, luminescence, 16 h; DNA damage induced by 5-fluorouridine; Potency, µM (highest dose often 46.1 µM), for inactives: at the highest dose activity change, negative = inhibition, most hits filed as inhibitors; 2.3% of 330,000 active; AID 504467; note: potency is the fitted concentration of half-maximal effect; nearly all actives have a fitted effect of over 55% in size
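HEK293T cells expressing luciferase-tagged ELG1 (2,000/well) received 5-Fluorouridine plus compound or DMSO for 16 hr at 37 °C. Luciferase was read by ONE-Glo luminescence after 30 min at room temperature.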
TDP1 inh: blocks human tyrosyl-DNA phosphodiesterase 1 | Potency, µM (titrated, usually from 130 µM), inactives show top-dose activity change, negative = inhibition, hits mostly inhibitors | AID 485290 | recombinant TDP1, AlphaScreen DNA substrate cleavage | Q9NUW8 | 0.28% of 350,000 active; note: potency is the fitted concentration of half-maximal effect; nearly all actives have a fitted effect of over 40% in size
Target sequence (Q9NUW8 whole entry, looked up): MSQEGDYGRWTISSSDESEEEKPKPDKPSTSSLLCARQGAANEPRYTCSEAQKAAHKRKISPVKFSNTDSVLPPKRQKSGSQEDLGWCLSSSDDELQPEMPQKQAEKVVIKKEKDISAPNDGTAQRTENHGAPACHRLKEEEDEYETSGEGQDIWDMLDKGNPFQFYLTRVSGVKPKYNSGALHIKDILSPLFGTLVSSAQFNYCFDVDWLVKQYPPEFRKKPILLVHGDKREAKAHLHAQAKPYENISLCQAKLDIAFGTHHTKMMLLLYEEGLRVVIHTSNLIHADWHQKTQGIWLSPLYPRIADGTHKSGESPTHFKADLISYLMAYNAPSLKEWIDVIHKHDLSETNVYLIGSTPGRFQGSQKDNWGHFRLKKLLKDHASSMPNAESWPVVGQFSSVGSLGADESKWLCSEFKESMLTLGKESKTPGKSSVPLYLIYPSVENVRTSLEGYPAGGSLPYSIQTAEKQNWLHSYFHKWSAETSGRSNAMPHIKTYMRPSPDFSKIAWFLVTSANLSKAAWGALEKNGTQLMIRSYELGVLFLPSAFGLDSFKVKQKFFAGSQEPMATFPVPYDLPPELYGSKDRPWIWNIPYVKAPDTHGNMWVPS
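AlphaScreen read-out: signal falls as enzyme removes the 3' tyrosine-FITC from a 5'-biotinylated DNA oligo (15 nM, 5 min, RT). Enzyme was E. coli-made recombinant Tdp1 at 1 nM, exposed to compound for 15 min beforehand; beads 10 ug/ml, 10 min.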
Giardia killer: kills Giardia lamblia. 0.15% of 340,000 active. Giardia lamblia trophozoite viability. AID 540267. activity change, % at 7.66 µM, hits read low; in the data active = activity change below about -80%; inconclusive = between about -30% and that limit;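 note: parasites exposed to compound for two days anaerobically before the ATP read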
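Trophozoites 100 cells/well + cpd; 48 hrs, 37 deg C, anaerobic. ATPLite 1-Step added, 15-30 min RT, luminescence read (ATP-based viability).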
TDP1 cell noCPT: qHTS for Inhibitors of human tyrosyl-DNA phosphodiesterase 1 (TDP1): qHTS in cells in absence of CPT | 15% of 420,000 active | DT40 Tdp1-/- hTDP1 cells, no CPT, ATP luminescence, 48 h | Potency, µM (doses to about 46.2 µM), for inactives: at the highest dose activity change, negative = growth inhibition, hits mostly inhibitors; note: potency is the fitted concentration of half-maximal effect; nearly all actives have a fitted effect of over 55% in size
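Growth kinetics read by CellTiter-Glo luminescence after ≥48 hr at 37 °C. Cells: DT40 Tdp1-/- stably carrying human TDP1, 400 per well, compound exposure in the absence of CPT (DMSO vehicle).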
* = called active by the depositor; [ ] = another dose, or the depositor's remark. Hits are enriched below; roughly 19% of the tested compounds scored in any of these assays. Unless noted, calls come from the whole dose curve; as a rule, active = well fitted curve in the direction sought with a large enough effect; inconclusive = small, poorly fitted or top-dose-only effect, or another doubt; inactive = no such curve, though single readings can be large; an effect the other way counts as inactive or inconclusive. % is set by controls: 0 for no effect and ±100 for the full control effect.

How did CCc1ccccc1NC(=S)N(CCc1ccncc1)C(C)C do in these assays?
IL-1B inflam inh: 21; TDP1 cell CPT: -2%; ELG1 DNA repair: -3%; TDP1 inh: 5%; Giardia killer: 0; TDP1 cell noCPT: -10%

What do the screens show for `S=C(c1ccc(-c2ccccc2Cl)o1)N1CCCCC1`?
IL-1B inflam inh: -10; TDP1 cell CPT: inconclusive; ELG1 DNA repair: inconclusive; TDP1 inh: 0%; Giardia killer: -10; TDP1 cell noCPT: 16µM*

How did Cc1ccc(OCC(=O)c2c(N)n(C)c(=O)n(C)c2=O)c([N+](=O)[O-])n1 do in these assays?
IL-1B inflam inh: 0; TDP1 cell CPT: -18%; ELG1 DNA repair: 3%; TDP1 inh: 3.2µM*; Giardia killer: -7; TDP1 cell noCPT: 2%

Results for COc1cccc(OCc2cc(C(=O)NCc3ccccn3)no2)c1 ?
IL-1B inflam inh: -5; TDP1 cell CPT: 3%; ELG1 DNA repair: inconclusive; TDP1 inh: 2%; Giardia killer: -10; TDP1 cell noCPT: inconclusive

What do the screens show for `Cc1cc(C)c2nc(N3CCC(C(=O)N4CCCC4)CC3)sc2c1`?
IL-1B inflam inh: -14; TDP1 cell CPT: inconclusive; ELG1 DNA repair: -9%; TDP1 inh: -2%; Giardia killer: 11; TDP1 cell noCPT: inconclusive

How did CC(=O)N1CCN(c2ccc(NC(=O)c3ccco3)cc2Cl)CC1 do in these assays?
IL-1B inflam inh: -4; TDP1 cell CPT: -3%; ELG1 DNA repair: inconclusive; TDP1 inh: 5%; Giardia killer: 6; TDP1 cell noCPT: 5%

Results for COC(=O)c1cc(-c2c(C)oc3cc(OC)ccc3c2=O)c(C)o1 ?
IL-1B inflam inh: 0; TDP1 cell CPT: 12µM*; ELG1 DNA repair: -8%; TDP1 inh: 4%; Giardia killer: 14; TDP1 cell noCPT: 18µM*

Results for CN(C)c1ccc(CNC(=O)CCn2c(=O)c3cccn3c3ccc(F)cc32)cc1 ?
TDP1 cell CPT: -5%; TDP1 inh: 3%; TDP1 cell noCPT: -15%

What do the screens show for `CC(=O)OCCCNc1cc(Sc2ccc(Cl)cc2)c2nonc2c1[N+](=O)[O-]`?
IL-1B inflam inh: inconclusive; TDP1 cell CPT: 2.1µM*; ELG1 DNA repair: -18%; TDP1 inh: -1%; Giardia killer: 18; TDP1 cell noCPT: 3.7µM*

Results for O=C(CCN1C(=O)/C(=C\c2ccccc2)SC1=S)NNC(=O)c1ccccc1O ?
IL-1B inflam inh: 38; TDP1 cell CPT: 21µM*; ELG1 DNA repair: -15%; TDP1 inh: -2%; Giardia killer: -21; TDP1 cell noCPT: 26µM*

How did Cc1cccc(CN2CCN(CC(=O)NCCCN3CCN(c4ccc(F)cc4)CC3)C2=O)c1 do in these assays?
IL-1B inflam inh: -56*; TDP1 cell CPT: 11µM*; ELG1 DNA repair: -4%; TDP1 inh: 2%; Giardia killer: -23; TDP1 cell noCPT: inconclusive

What do the screens show for `Cc1ccc(S(=O)(=O)NC(=O)N[C@@H](C)Cc2ccccc2)cc1`?
TDP1 cell CPT: 20%; TDP1 cell noCPT: 8%

Results for COc1ccc(Br)cc1/C=N/NC(=O)Cn1nnnc1N ?
IL-1B inflam inh: 29; TDP1 cell CPT: inconclusive; ELG1 DNA repair: -2%; TDP1 inh: 0%; Giardia killer: 30; TDP1 cell noCPT: inconclusive

What do the screens show for `CCOc1cc(N2CCOCC2)c(OCC)cc1NC(=O)c1cccc(S(=O)(=O)N2CCOCC2)c1`?
IL-1B inflam inh: 7; TDP1 cell CPT: -25%; ELG1 DNA repair: 16µM*; TDP1 inh: 0%; Giardia killer: 3; TDP1 cell noCPT: inconclusive

What do the screens show for `C=CCn1c(C)cc(C(=O)CSc2nnc(Cc3ccccc3)o2)c1C`?
IL-1B inflam inh: 7; TDP1 cell CPT: -2%; ELG1 DNA repair: 28%; TDP1 inh: 5%; Giardia killer: -11; TDP1 cell noCPT: -16%

How did CC1=C(C(=O)NCc2cccc(Br)c2)C2(CCCCC2)OC1=O do in these assays?
TDP1 cell CPT: 15µM*; TDP1 inh: 1%; TDP1 cell noCPT: 23µM*

How did CCOc1ccc(NC(=O)COC(=O)c2ccccc2OCC(=O)N(C)C)cc1 do in these assays?
TDP1 cell CPT: -16%; TDP1 cell noCPT: -13%

What do the screens show for `COc1ccc(C2C(C(=O)NCc3ccccn3)CCC(=O)N2c2cc(OC)c(OC)c(OC)c2)cc1` (stereo not given)?
IL-1B inflam inh: 24; TDP1 cell CPT: 28%; ELG1 DNA repair: -13%; TDP1 inh: 8%; Giardia killer: 1; TDP1 cell noCPT: -15%

Results for COc1ccc(C(=O)NC2CC(C)(C)NC(C)(C)C2)cc1S(=O)(=O)N1CCOCC1 ?
IL-1B inflam inh: 5; TDP1 cell CPT: 1%; TDP1 cell noCPT: -5%

What do the screens show for `CN(C)c1ncc2nc(CCc3ccccc3)c(=O)n(Cc3cccs3)c2n1`?
TDP1 cell CPT: inconclusive; TDP1 cell noCPT: 16µM*

How did Nc1c(C(=O)N/N=C/c2cccnc2)cnn1-c1ccccc1 do in these assays?
IL-1B inflam inh: 62; TDP1 cell CPT: -12%; ELG1 DNA repair: inconclusive; TDP1 inh: 0%; Giardia killer: -4; TDP1 cell noCPT: -12%

What do the screens show for `CC(C)N1CCN(Cc2cccc(-n3cccn3)c2)CC1CCO` (stereo not given)?
IL-1B inflam inh: 2; TDP1 cell CPT: -10%; ELG1 DNA repair: -5%; TDP1 inh: 3%; Giardia killer: 5; TDP1 cell noCPT: -9%

Results for O=C(CSc1ncccn1)Nc1ccc(Cl)c(S(=O)(=O)N2CCOCC2)c1 ?
IL-1B inflam inh: 5; TDP1 cell CPT: -5%; ELG1 DNA repair: -4%; TDP1 inh: -1%; Giardia killer: 6; TDP1 cell noCPT: -22%

Results for C(#Cc1ccccc1)C[N+]1(CC#Cc2ccccc2)CCCC1 ?
IL-1B inflam inh: inconclusive; TDP1 cell CPT: 1.8µM*; ELG1 DNA repair: inconclusive; TDP1 inh: 1%; Giardia killer: 16; TDP1 cell noCPT: 1µM*

Results for Cn1c(=O)n(C)c2cc([N+](=O)[O-])c(N3CCN(C(=O)c4cccc(Cl)c4)CC3)cc21 ?
IL-1B inflam inh: -6; TDP1 cell CPT: inconclusive; ELG1 DNA repair: inconclusive; TDP1 inh: 3%; Giardia killer: -13; TDP1 cell noCPT: 18µM*

How did Cc1ccccc1C(=O)Nc1ccc(C(=O)N/N=C/c2ccc(F)cc2)cc1 do in these assays?
IL-1B inflam inh: -12; TDP1 cell CPT: -9%; ELG1 DNA repair: -8%; TDP1 inh: -8%; Giardia killer: -13; TDP1 cell noCPT: inconclusive

How did CC1(C(=O)NS(=O)(=O)C2CC2)CCCN(C(=O)COCc2ccccc2)C1 (stereo not given) do in these assays?
IL-1B inflam inh: -15; TDP1 cell CPT: 6.5µM*; TDP1 cell noCPT: 2.3µM*

Results for CCOC(=O)c1ccc(-c2ccc(/C=C(\C#N)C(=O)NCc3cccs3)o2)cc1 ?
IL-1B inflam inh: 10; TDP1 cell CPT: 23µM*; ELG1 DNA repair: inconclusive; TDP1 inh: 3%; Giardia killer: 6; TDP1 cell noCPT: 18µM*
